Assay results published in PubChem BioAssay (NCATS).
Values joined by “and” are separate entries in the source; they are usually repeats but may differ in a detail not shown here. Equal entries are not always repeated. Records with an inconclusive call do not appear. Some compounds were tested as several samples or in several runs, with calls that do not always agree. Unmarked numbers belong to inactive results. Active and inactive are the calls of the source. Calls come from the whole dose curve; as a rule, active = well fitted inhibition curve with a large enough effect; inconclusive = small, poorly fitted or top-dose-only effect; inactive = flat fitted curve, though single readings scatter.

The compounds below were run on HEK293 (assay: Cytotoxic Profiling of Annotated Libraries Using Quantitative High-Throughput Screening (AID 1296008; note: nearly all actives have a fitted effect of over 60% in size)). Settings: Five cell lines viability, CellTiter-Glo ATP luminescence, 48-72 h; max response: hits give low values.
Excerpt: Cell-based phenotypic screening is a commonly used approach to discover biological pathways, novel drug targets, chemical probes and high-quality hit-to-lead molecules. Many hits identified from high-throughput screening campaign are ruled out through a series of follow-up potency, selectivity/specificity, and cytotoxicity assays. Prioritization of molecules with little or no cytotoxicity for a more in-depth downstream evaluation influence the future direction of projects, so cytotoxicity profiling of the screening libraries at early stage is essential for increasing the likelihood of candidate success. […] For the annotated library, we also examined the primary targets and mechanistic pathways regularly associated with cell death. To our knowledge, this is the first study to use high-throughput screening to profile large libraries for cytotoxicity assessment in both normal and cancer cell lines. In summary, the results generated here constitutes a valuable resource for the scientific community and provides insight on identifying cytotoxic compounds with particular mechanisms of action, and prioritizing compounds with suitable cytotoxicity profile for further evaluation.
A pintool (Kalypsys) was used to transfer 23 nL of compound solution to the 1536-well assay plates. After 48 or 72 hr incubation at 37 degree Celsius, 5% CO2 and 95% humidity, 2.5 uL of CellTiter-Glo (Promega) was dispensed into each well using a dispenser (Aspect Automation, St. Paul, MN) with solenoid valves (Lee Valves, Westbrook CT). Plates were left at room temperature for 10 min before imaging the ATP-coupled luminescence using a ViewLux microplate imager (PerkinElmer, Waltham, MA).
% is set by controls: 0 for no effect and ±100 for the full control effect; potency is the fitted concentration of half-maximal effect.

Question: Which results are given for `C#CCN[C@@H]1CCc2ccccc21`?
Answer: outcome: inactive; max response: -23.7%

Question: Which results are given for `CCn1cc(C(=O)O)c(=O)c2cc(F)c(N3CCN(C)CC3)cc21`?
Answer: outcome: inactive; max response: 0.679%

Question: For `O=S(=O)(c1cccc2cnccc12)N1CCCNCC1`, which max response is on record?
Answer: -25.6%

Question: And the outcome?
Answer: inactive

Question: How did the outcome turn out when `O=S(=O)(O)CCS` was run?
Answer: inactive

Question: What about the max response of the same compound?
Answer: -11.9%

Question: `CN1CCN(c2c(F)cc3c(=O)c(C(=O)O)cn4c3c2OCN4C)CC1` was tested. Which outcome did it give?
Answer: inactive

Question: And the max response?
Answer: -2.04%

Question: With `CNC(=O)c1cc(Oc2ccc(NC(=O)Nc3ccc(Cl)c(C(F)(F)F)c3)cc2)ccn1` as the compound, how does the Potency read?
Answer: 7.43 µM (active) and 5.8 µM (active)

Question: For `COc1nc(N)nc2c1ncn2[C@@H]1O[C@H](CO)[C@@H](O)[C@@H]1O`, which outcome is on record?
Answer: inactive

Question: With `COCCCOc1cc(C[C@@H](C[C@H](N)[C@@H](O)C[C@H](C(=O)NCC(C)(C)C(N)=O)C(C)C)C(C)C)ccc1OC` as the compound, how does the outcome read?
Answer: inactive

Question: `CC(=O)[C@H]1CC[C@H]2[C@@H]3CCC4=CC(=O)CC[C@]4(C)[C@H]3CC[C@]12C` was tested. Which Potency did it give?
Answer: 16.6 µM (active)

Question: For `Nc1nc(N)c2nc(CNc3ccc(C(=O)NC(CCC(=O)O)C(=O)O)cc3)cnc2n1` (stereo unspecified), which Potency is on record?
Answer: 0.132 µM (active)

Question: What does the source list for `C[C@@H](NCCCc1cccc(C(F)(F)F)c1)c1cccc2ccccc12`?
Answer: max response: -18.5%; Potency: 15 µM (active)

Question: `CC(C)(C)NC(=O)[C@H]1CC[C@H]2[C@@H]3CC[C@H]4NC(=O)C=C[C@]4(C)[C@H]3CC[C@]12C` was tested. Which max response did it give?
Answer: -5.16%

Question: Which Potency does the source give for `COC(=O)Nc1nc2ccc(S(=O)c3ccccc3)cc2[nH]1` (stereo unspecified) here?
Answer: 841 nM (active) and 16.6 µM (active)

Question: For `NCCCC(O)(P(=O)(O)O)P(=O)(O)O`, which max response is on record?
Answer: -8.5% and -22.9%

Question: With `CC(C)OC(=O)C(C(=O)OC(C)C)=C1SC=CS1` as the compound, how does the max response read?
Answer: -6.55%

Question: How did the max response turn out when `O=c1cc(O)c(Cl)c[nH]1` was run?
Answer: 3.54% and 0.705%

Question: With `CCOCC(O)COc1ccc(NC(=O)CC[S+](C)C)cc1` (stereo unspecified) as the compound, how does the max response read?
Answer: -1.76% and 3.69%

Question: How did the outcome turn out when `CCCOc1ccc(C(=O)OCCN(CC)CC)cc1N` was run?
Answer: inactive

Question: And the max response?
Answer: -0.795%

Question: With `CCCCOc1ccc(CC(=O)NO)cc1` as the compound, how does the max response read?
Answer: -50.4%

Question: Which Potency does the source give for `C1CCC(C(CC2CCCCN2)C2CCCCC2)CC1` (stereo unspecified) here?
Answer: 26.4 µM (active)

Question: Which max response does the source give for `CCOC(=O)[C@H](CCc1ccccc1)N[C@H]1CS[C@H](c2cccs2)CN(CC(=O)O)C1=O` here?
Answer: 4.3%

Question: And the outcome?
Answer: inactive

Question: With `CCOC(=O)c1ccc(OC(=O)CCCCCN=C(N)N)cc1` as the compound, how does the max response read?
Answer: -2.03%

Question: What about the outcome of the same compound?
Answer: inactive

Question: Which max response does the source give for `CCN(CC)CCn1c(=O)c(Cc2ccc(OC)cc2)nc2ccccc21` here?
Answer: -12.9%

Question: `CC(C)Cn1cnc2c(N)nc3ccccc3c21` was tested. Which max response did it give?
Answer: -0.0078%

Question: `CN(C)c1ccc(C(=C2C=CC(=[N+](C)C)C=C2)c2ccc(N(C)C)cc2)cc1` was tested. Which Potency did it give?
Answer: 237 nM (active) and 105 nM (active)

Question: `O=NN(CCCl)C(=O)NC1CCCCC1` was tested. Which max response did it give?
Answer: 3.97%

Question: What about the outcome of the same compound?
Answer: inactive

Question: How did the Potency turn out when `S=P(N1CC1)(N1CC1)N1CC1` was run?
Answer: 22.8 µM (active)

Question: For `CCc1c2c(nc3ccc(OC(=O)N4CCC(N5CCCCC5)CC4)cc13)-c1cc3c(c(=O)n1C2)COC(=O)[C@]3(O)CC`, which Potency is on record?
Answer: 7.5 µM (active) and 1.05 µM (active)

Question: How did the max response turn out when `NNC(=O)c1ccncc1` was run?
Answer: 3.4% and -0.464%

Question: For `COc1cc([C@@H]2c3cc4c(cc3[C@H](O)[C@H]3COC(=O)[C@H]23)OCO4)cc(OC)c1OC`, which Potency is on record?
Answer: 0.0422 µM (active)

Question: What about the max response of the same compound?
Answer: -87.1%
